Assay [1] has as its target Retinoic acid receptor RXR-alpha (Homo sapiens) (UniProt P19793). The assay can be described thus: OT_NURR1_NURR1RXRa_0480: Odyssey Thera (OT) 8-hour HEK293T Protein Complementation Assay for Nurr1/retinoid X receptor (RXR) (AID 2283385; active = hit-call score of the fitted dose curve at least 0.9, where 1 is the maximum). Summed up:
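Read-out: fluorescence from protein-fragment complementation between Nurr1 and RXRα in human HEK293T cells, 8 h after dosing. DMSO served as negative control; increased signal counted as activity.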

Assay [2] shares this target. Nature of the assay: OT_NURR1_NURR1RXRa_1440: Odyssey Thera (OT) 24-hour HEK293T Protein Complementation Assay for Nurr1/retinoid X receptor (RXR) (AID 2283386; active = hit-call score of the fitted dose curve at least 0.9, where 1 is the maximum). Summed up:
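Fluorescence PCA read-out; HEK293T; 24 h post-dose; bait/prey fused to reporter fragments; gain-of-signal fit vs DMSO negative control.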

Read-out in assay [3]: Tumor necrosis factor receptor superfamily member 6 (Homo sapiens) (UniProt P25445)
Nature of the assay: LTEA_HepaRG_FAS: Life Technologies and Expression Analysis (LTEA) Assay for Fas cell surface death receptor (FAS) using HepaRG (AID 2283447). The settings on record: mRNA level, 48 h; actives raise or lower the signal. Summed up:
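Differentiated human HepaRG cells, pre-cultured 48 h, were exposed in duplicate for 48 h to 8-point half-log concentrations (top 100 uM, 0.5% DMSO) in serum-free induction medium; FAS mRNA measured by qRT-PCR, normalized to ACTB/GAPDH/POLR2A, bidirectional fit versus DMSO.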

Read-out in assay [4]: Fatty acid synthase (Homo sapiens) (UniProt P49327)
The assay can be described thus: LTEA_HepaRG_FASN: Life Technologies and Expression Analysis (LTEA) Assay for Fatty Acid Synthase (FASN) using HepaRG (AID 2283448). The settings on record: mRNA level, 48 h; actives raise or lower the signal. A digest of the protocol: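 HepaRG, 48 h exposure, 8-pt half-log series top 100 uM, 0.5% DMSO vehicle, duplicates. Readout: FASN transcript by Fluidigm qRT-PCR; housekeeping-normalized; bidirectional curve fit vs DMSO baseline.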

Read-out in assay [5]: Cyclin D2 (CCND2), CCND2 (gene 894)
The assay can be described thus: LTEA_HepaRG_CCND2: Life Technologies and Expression Analysis (LTEA) Assay for Cyclin D2 (CCND2) using HepaRG (AID 2283449).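 Note: CCND2 transcript measured by TaqMan qRT-PCR and normalised to three housekeeping genes.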 To be noted: mRNA level, 48 h; actives raise or lower the signal. A digest of the protocol:
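In this HepaRG study, an eight-point concentration series (max 100 uM, 0.5% DMSO) is applied for 48 h. CCND2 mRNA change is derived by qRT-PCR normalised to ACTB, GAPDH and POLR2A.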

Assay [6] deals with Estrogen receptor (Homo sapiens) (UniProt P03372). Nature of the assay: OT_ERa_GFPERaERE_0480: Odyssey Thera (OT) 8-hour HeLa Transcription Induction Assay for Estrogen Receptor (AID 2283381). Summed up:
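GFP-ERE reporter, HeLa, 8 h exposure. Readout: fluorescence microscopy, high-content image analysis. Fit direction positive vs DMSO negative control.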

For assay [7] the target is unchanged. The assay can be described thus: OT_ERa_GFPERaERE_0120: Odyssey Thera (OT) 2-hour HeLa Transcription Induction Assay for Estrogen Receptor (AID 2283382; active = hit-call score of the fitted dose curve at least 0.9, where 1 is the maximum). Summed up: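 Fluorescence microscopy read-out: inducible fluorescent protein reporter in HeLa cells, imaged 2 h post-dose. Signal increase over DMSO negative control fitted as single primary endpoint via high content image analysis.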

In assay [8] the target is Peroxisome proliferator-activated receptor gamma (Homo sapiens) (UniProt P37231). Nature of the assay: OT_PPARg_PPARgSRC1_0480: Odyssey Thera (OT) 8-hour Protein-Complementation Assay for Peroxisome Proliferator-activated Receptor Gamma / SRC-1 Co-activator (AID 2283387; active = hit-call score of the fitted dose curve at least 0.9, where 1 is the maximum). Summed up:
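HEK293T transiently transfected with PPARg and SRC-1 fused to Venus YFP fragments, compounds 8 h at 37C. Fixed, Draq5-stained cells imaged; nuclear/cytoplasmic 488 nm fluorescence ratio over at least 350 cells per image; gain fitted versus DMSO.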

Assay [9] has the same target. Nature of the assay: OT_PPARg_PPARgSRC1_1440: Odyssey Thera (OT) 24-hour Protein-Complementation Assay for Peroxisome Proliferator-activated Receptor Gamma/ SRC-1 Co-activator (AID 2283388; active = hit-call score of the fitted dose curve at least 0.9, where 1 is the maximum). A digest of the protocol:
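HEK293T transiently transfected with PPARg/SRC-1 split-Venus YFP fusions 48 h before dosing, then treated 24 h at 37C. Fixed cells imaged; nuclear/cytoplasmic 488 nm fluorescence ratio, gain of signal versus DMSO.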

Assay [10] is described as follows: CEETOX_H295R_11DCORT: CeeTox H295R High-throughput Steroidogenesis Assay for 11-Deoxycortisol (11DCORT) (AID 2283432).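 For AC50: 11-deoxycortisol secreted into the medium measured by LC-MS/MS.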 The settings on record: actives raise or lower the signal. A digest of the protocol: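 H295R cells prestimulated 48 h with 10 uM forskolin, then exposed 48 h to chemical in 0.1% DMSO. 11-Deoxycortisol in medium quantified by HPLC-MS/MS after MTBE extraction; bidirectional fit versus DMSO. MTT viability read in same wells.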

A short description of assay [11]: CEETOX_H295R_OHPREG: CeeTox H295R High-throughput Steroidogenesis Assay for OH-Pregnenolone (OHPREG) (AID 2283434). To be noted: actives raise or lower the signal. A digest of the protocol:
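Readout: HPLC-MS/MS of 17alpha-hydroxypregnenolone in medium after 48 h chemical exposure of H295R cells pretreated with forskolin. Values fitted bidirectionally relative to DMSO; chemicals reducing viability to 20–70% were retested after 10-fold dilution.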

Assay [12] is described as follows: CEETOX_H295R_OHPROG: CeeTox H295R High-throughput Steroidogenesis Assay for OH-Progesterone (OHPROG) (AID 2283435). The settings on record: actives raise or lower the signal. Summed up: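 HPLC-MS/MS quantification of 17alpha-hydroxyprogesterone secreted by H295R cells after 48 h chemical exposure, following 48 h 10 uM forskolin prestimulation. Gain or loss of signal fitted relative to DMSO. Viability checked by MTT in the same wells.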

A short description of assay [13]: CEETOX_H295R_ANDR: CeeTox H295R High-throughput Steroidogenesis Assay for Androstenedione (ANDR) (AID 2283436).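 Note: human H295R adrenal cells exposed for 48 h with androstenedione measured in medium.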 The settings on record: actives raise or lower the signal. Summed up:
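Steroidogenesis in H295R adrenal cells after 48 h dosing; androstenedione quantified by LC-MS/MS, with DMSO as negative control and baseline for bidirectional curve fitting.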

The nature of assay [14]: CEETOX_H295R_CORTISOL: CeeTox H295R High-throughput Steroidogenesis Assay for Cortisol (AID 2283438).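 Note: cortisol secreted into medium quantified by LC-MS/MS.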 The settings on record: actives raise or lower the signal. A digest of the protocol:
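Read-out: cortisol in culture medium by reverse-phase C18 HPLC with ESI-positive tandem MS, after MTBE liquid-liquid extraction. Cells: human adrenal H295R, forskolin-primed (10 uM, 48 h) before 48 h chemical exposure in 0.1% DMSO.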

Assay [15] in a line: CEETOX_H295R_DOC: CeeTox H295R High-throughput Steroidogenesis Assay for DOC (AID 2283439). The settings on record: actives raise or lower the signal. A digest of the protocol:
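Human adrenocortical H295R cells, passages up to 10, received 10 uM forskolin for 48 h before chemical addition. After another 48 h exposure in 0.1% DMSO, secreted DOC was measured by LC-MS/MS, with gain or loss fitted against DMSO controls.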

The nature of assay [16]: CEETOX_H295R_ESTRADIOL: CeeTox H295R High-throughput Steroidogenesis Assay for Estradiol (AID 2283440).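 Note: estradiol secreted into medium quantified by LC-MS/MS after dansyl derivatisation.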 The settings on record: actives raise or lower the signal. Summed up: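 H295R cells pre-stimulated 48 h with 10 uM forskolin, then exposed 48 h to chemical in 0.1% DMSO. Medium estradiol quantified by MTBE extraction, dansyl derivatisation and HPLC-MS/MS; bidirectional fit versus DMSO; MTT viability required >/=70%.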

Assay [17] in a line: CEETOX_H295R_ESTRONE: CeeTox H295R High-throughput Steroidogenesis Assay for Estrone (AID 2283441).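 Note: estrone secreted into medium measured by LC-MS/MS after dansyl derivatization.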 The settings on record: actives raise or lower the signal. Summed up: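 Forskolin-stimulated H295R cells are treated 48 h with chemical, and estrone in the medium is measured by LC-MS/MS. Activity is fitted in both directions relative to DMSO controls, with chemicals diluted until MTT viability reaches at least 70%.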

The nature of assay [18]: CEETOX_H295R_PROG: CeeTox H295R High-throughput Steroidogenesis Assay for Progesterone (PROG) (AID 2283442). The settings on record: actives raise or lower the signal. Summed up:
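H295R adrenal cells prestimulated 48 h with 10 uM forskolin, then exposed 48 h to test chemical in 0.1% DMSO. Progesterone in medium quantified by HPLC-MS/MS after MTBE extraction; viability checked by MTT in same wells.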

The target in assay [19] is Bile acid receptor (Homo sapiens) (UniProt Q96RI1). Nature of the assay: OT_FXR_FXRSRC1_0480: Odyssey Thera (OT) 8-hour HEK293T Protein-Complementation Assay for Farnesoid X receptor/SRC-1 Co-activator (AID 2283383; active = hit-call score of the fitted dose curve at least 0.9, where 1 is the maximum). A digest of the protocol:
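Fluorescence intensity read-out, 8 h post-dose, HEK293T protein-fragment complementation; FXR bait and SRC-1 prey each linked to reporter fragments. Activity scored as signal increase over DMSO negative control.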

Assay [20] shares this target. Nature of the assay: OT_FXR_FXRSRC1_1440: Odyssey Thera (OT) 24-hour HEK293T Protein-Complementation Assay for Farnesoid X receptor/SRC-1 Co-activator (AID 2283384; active = hit-call score of the fitted dose curve at least 0.9, where 1 is the maximum). A digest of the protocol: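 Fluorescence readout, 24 h post-dose, HEK293T; FXR and SRC-1 fused to complementary reporter fragments, association reconstitutes signal. Positive-direction fit vs DMSO baseline.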

Each structure is given as a SMILES string. Values joined by “and” are separate entries in the source; they are usually repeats but may differ in a detail not shown here. Equal entries are not always repeated. Results filed as inconclusive are left out. Active and inactive are the calls of the source. Rule for the calls, unless noted: active = hit-call score of the fitted dose curve at least 0.9, where 1 is the maximum; inactive = score below 0.9.

Chain of Estrogen receptor (Homo sapiens) (P03372 whole entry, looked up): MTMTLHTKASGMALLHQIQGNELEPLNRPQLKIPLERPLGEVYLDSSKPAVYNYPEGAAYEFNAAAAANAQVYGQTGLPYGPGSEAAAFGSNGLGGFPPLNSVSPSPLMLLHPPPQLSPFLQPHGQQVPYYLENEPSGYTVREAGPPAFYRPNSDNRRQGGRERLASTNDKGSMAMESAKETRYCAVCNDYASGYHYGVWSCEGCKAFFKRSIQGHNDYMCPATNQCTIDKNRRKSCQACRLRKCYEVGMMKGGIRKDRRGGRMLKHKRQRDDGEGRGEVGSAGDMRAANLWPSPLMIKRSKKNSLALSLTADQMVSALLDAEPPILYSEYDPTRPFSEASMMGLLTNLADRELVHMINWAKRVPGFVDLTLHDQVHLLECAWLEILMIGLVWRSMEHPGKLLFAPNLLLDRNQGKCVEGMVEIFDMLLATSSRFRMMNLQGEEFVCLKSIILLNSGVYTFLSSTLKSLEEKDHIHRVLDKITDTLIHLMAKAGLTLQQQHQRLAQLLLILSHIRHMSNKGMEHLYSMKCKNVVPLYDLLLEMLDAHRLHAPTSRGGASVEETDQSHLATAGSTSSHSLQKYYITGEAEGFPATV
Chain of Retinoic acid receptor RXR-alpha (Homo sapiens) (P19793 whole entry, looked up, the tested form may be a part): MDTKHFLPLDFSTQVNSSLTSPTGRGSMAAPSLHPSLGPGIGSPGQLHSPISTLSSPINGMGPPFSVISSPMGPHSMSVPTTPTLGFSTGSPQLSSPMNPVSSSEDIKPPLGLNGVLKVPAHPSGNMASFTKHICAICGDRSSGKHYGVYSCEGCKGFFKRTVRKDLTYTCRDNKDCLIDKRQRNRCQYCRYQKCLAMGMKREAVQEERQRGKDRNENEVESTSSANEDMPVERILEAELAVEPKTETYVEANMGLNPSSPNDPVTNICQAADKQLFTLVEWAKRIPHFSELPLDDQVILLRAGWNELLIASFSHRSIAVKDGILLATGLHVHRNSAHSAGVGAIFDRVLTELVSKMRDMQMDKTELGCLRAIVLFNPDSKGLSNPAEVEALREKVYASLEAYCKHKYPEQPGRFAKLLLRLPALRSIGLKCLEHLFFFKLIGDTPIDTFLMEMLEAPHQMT
Chain of Peroxisome proliferator-activated receptor gamma (Homo sapiens) (P37231 whole entry, looked up, the tested form may be a part): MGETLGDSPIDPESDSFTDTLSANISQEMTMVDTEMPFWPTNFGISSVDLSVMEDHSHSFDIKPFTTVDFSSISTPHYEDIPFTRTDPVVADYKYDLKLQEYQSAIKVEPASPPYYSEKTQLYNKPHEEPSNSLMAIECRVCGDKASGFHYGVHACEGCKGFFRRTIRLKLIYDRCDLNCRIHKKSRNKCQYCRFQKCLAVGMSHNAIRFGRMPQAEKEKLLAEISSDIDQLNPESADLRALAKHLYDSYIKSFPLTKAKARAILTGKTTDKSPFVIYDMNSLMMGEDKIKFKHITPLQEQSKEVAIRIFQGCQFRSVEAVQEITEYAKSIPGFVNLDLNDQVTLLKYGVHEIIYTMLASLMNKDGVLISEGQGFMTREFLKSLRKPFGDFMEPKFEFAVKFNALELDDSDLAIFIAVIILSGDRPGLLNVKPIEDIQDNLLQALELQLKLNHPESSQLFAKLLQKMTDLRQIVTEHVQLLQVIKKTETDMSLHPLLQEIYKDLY
Chain of Fatty acid synthase (Homo sapiens) (P49327 whole entry, looked up): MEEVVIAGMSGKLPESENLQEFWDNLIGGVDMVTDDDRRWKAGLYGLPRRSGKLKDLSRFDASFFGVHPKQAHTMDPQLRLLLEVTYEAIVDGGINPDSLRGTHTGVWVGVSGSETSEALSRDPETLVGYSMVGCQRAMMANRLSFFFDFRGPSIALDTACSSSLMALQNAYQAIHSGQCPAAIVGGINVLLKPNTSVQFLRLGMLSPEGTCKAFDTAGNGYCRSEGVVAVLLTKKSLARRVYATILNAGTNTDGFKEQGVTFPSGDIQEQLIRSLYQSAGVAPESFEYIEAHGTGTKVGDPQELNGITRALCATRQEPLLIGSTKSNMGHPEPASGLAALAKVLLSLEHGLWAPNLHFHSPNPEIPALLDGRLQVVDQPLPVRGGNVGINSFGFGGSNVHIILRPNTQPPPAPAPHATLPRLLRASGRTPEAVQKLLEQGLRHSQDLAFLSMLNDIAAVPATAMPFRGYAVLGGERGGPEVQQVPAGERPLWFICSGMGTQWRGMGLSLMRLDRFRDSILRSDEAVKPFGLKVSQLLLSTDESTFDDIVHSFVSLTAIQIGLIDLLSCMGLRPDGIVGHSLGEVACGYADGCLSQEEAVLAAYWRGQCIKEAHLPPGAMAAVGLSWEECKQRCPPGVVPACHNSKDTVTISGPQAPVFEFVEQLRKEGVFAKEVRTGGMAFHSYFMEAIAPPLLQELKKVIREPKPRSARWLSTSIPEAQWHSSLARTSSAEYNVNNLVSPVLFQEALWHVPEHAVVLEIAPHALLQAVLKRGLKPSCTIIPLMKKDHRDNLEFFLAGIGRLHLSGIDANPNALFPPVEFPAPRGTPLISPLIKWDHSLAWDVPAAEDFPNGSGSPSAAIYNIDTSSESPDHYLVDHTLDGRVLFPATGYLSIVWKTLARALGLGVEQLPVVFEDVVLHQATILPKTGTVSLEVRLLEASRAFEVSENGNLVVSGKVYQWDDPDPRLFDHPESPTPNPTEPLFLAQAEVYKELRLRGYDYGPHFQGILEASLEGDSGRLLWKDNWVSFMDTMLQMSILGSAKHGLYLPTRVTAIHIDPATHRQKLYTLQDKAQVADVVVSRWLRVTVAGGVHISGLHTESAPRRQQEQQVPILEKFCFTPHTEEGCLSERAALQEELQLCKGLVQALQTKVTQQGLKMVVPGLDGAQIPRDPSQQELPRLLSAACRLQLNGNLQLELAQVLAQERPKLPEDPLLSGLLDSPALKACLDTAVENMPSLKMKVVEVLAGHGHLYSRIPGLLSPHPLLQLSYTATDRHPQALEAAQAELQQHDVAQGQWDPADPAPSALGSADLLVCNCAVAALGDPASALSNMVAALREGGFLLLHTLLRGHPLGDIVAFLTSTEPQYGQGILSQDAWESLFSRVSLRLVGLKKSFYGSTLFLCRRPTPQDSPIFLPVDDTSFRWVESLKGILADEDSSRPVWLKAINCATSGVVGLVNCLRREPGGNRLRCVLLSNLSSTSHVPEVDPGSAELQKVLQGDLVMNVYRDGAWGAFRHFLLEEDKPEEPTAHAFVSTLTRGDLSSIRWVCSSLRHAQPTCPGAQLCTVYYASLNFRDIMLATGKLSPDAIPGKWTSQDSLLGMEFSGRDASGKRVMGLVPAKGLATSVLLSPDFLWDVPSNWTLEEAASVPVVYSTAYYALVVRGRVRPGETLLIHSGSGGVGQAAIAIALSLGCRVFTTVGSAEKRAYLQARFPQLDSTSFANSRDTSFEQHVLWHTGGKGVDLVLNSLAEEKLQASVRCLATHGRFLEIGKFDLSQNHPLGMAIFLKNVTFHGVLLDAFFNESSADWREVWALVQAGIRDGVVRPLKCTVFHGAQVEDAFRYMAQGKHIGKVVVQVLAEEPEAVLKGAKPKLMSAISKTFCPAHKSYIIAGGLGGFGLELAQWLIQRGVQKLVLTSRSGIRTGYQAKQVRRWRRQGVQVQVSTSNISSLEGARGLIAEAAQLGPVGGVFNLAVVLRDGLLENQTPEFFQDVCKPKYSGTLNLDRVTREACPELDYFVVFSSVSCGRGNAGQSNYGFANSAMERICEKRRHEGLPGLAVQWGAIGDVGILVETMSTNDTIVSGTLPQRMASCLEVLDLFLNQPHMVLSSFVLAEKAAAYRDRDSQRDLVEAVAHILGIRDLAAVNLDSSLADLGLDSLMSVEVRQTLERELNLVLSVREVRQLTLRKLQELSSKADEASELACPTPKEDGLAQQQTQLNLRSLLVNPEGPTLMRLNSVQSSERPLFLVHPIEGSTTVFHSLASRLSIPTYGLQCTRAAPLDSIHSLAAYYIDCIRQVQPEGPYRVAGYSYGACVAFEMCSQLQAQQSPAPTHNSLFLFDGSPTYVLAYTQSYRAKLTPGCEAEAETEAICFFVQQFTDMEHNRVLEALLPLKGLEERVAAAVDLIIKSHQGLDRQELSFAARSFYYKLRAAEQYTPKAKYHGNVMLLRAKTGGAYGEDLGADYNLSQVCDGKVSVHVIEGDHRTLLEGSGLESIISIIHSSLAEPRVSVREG
Chain of Bile acid receptor (Homo sapiens) (Q96RI1 whole entry, looked up, the tested form may be a part): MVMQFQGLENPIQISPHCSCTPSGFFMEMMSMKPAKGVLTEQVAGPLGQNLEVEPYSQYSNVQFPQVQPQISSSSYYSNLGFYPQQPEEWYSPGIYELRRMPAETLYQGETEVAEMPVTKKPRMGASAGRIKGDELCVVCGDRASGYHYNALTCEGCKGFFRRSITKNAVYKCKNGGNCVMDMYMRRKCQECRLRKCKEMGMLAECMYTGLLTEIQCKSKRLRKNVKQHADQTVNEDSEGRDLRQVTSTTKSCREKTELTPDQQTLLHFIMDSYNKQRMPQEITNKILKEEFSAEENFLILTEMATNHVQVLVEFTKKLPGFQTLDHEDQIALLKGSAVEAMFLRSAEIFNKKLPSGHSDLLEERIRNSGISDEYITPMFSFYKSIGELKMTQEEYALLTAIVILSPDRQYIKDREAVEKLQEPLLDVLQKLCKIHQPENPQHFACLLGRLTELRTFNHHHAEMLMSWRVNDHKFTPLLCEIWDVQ

With `O=C(O)C(F)(F)C(F)(F)C(F)(F)C(F)(F)C(F)(F)C(F)(F)C(F)(F)F`, the molecule was called inactive in assay [1], in assay [2], in [3], in assay [4] and in assay [5].
With `O=[N+]([O-])c1c(Cl)c(Cl)c(Cl)c(Cl)c1Cl`, the result in assay [6], in [7], in assay [1], in assay [8], in assay [9] and in assay [10] was inactive. In addition, the call in [11], in [12], in assay [13], in assay [14], in assay [15] and in assay [16] was inactive. In addition, the molecule was called inactive in [17], in assay [18], in assay [3], in assay [4] and in assay [5].
As for `CCCN(CCOc1c(Cl)cc(Cl)cc1Cl)C(=O)n1ccnc1`, the AC50 – broadly, the concentration at which the activity in the assay is half-maximal – in [19] is 11.7 µM (active); in assay [20], 12.4 µM (active); in [1], 11.9 µM (active); in assay [10] it was 0.374 µM (active); in assay [11], 0.159 µM (active); in assay [14], 0.355 µM (active). For the same molecule, the concentration at half-maximal activity (AC50) in assay [15] is 0.0358 µM (active); in assay [18], 0.211 µM (active); in assay [4] it was 77.4 µM (active). Also, the outcome in [2], in assay [8], in [9], in [12], in assay [3] and in assay [5] was inactive.
In the case of `Oc1ccc(Cl)cc1Cc1ccccc1`, the molecule was classed as inactive in [1], in assay [2], in assay [8], in assay [9], in assay [11] and in assay [14]. In addition, the call in assay [18], in assay [3] and in [5] was inactive. Besides, the AC50 is 77.7 µM (active) in assay [10]; 78 µM (active) in [13]; 39.9 µM (active) in assay [15]; 87.9 µM (active) and 74.3 µM (active) and 81.6 µM (active) in assay [4].
With `CNC(=O)Oc1ccccc1OC(C)C`, the outcome in [6], in [7], in assay [1], in assay [2], in [8] and in [9] was inactive. Besides, the call in [10], in assay [11], in [12], in assay [14], in [15] and in [16] was inactive. Also, the outcome in assay [17], in assay [18], in assay [3], in [4] and in assay [5] was inactive.
`N#CN`: the call in assay [6], in assay [7], in assay [1], in assay [8], in assay [9] and in assay [3] was inactive. The outcome in assay [4] and in assay [5] was inactive.

For the origin of these results see PubChem BioAssay (EPA / NIEHS).
